# Measurements as given in the supplement of paper PMC10849652.
# About 7,900 targets were measured; listed, in parts, are those with a hit and a random draw of the rest. About 0.6% of all pairs of compound and target were hits. Values without a mark were called inactive.
# How the values were obtained:
# Experiment in all cases: log2 fold change, soluble protein after heating vs DMSO (PISA); higher = thermal stabilisation; K562 cells, 10 uM, 30 min; active = over 0.2 and 3.5 SD of the protein, either way, in both replicates (recomputed)
# YAE1 = YAE1 (UniProt Q9NRH1)
# In short: (§1)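 K562 cells at 2×10^6 cells/mL were given 10 μM compound for 30 min. Aliquots then went through 3 min of heating across 48°C-58°C, were pooled, and were extracted in PBS with 0.5% NP-40 at 4°C, and the supernatant after 21,000xg for 90 min was quantified by TMTpro 16plex LC-MS/MS with channel sums equalised. Thermal stability relative to control samples, from duplicates, is given as log2 fold change.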
# YBX1 = YBX1 (UniProt P67809)
# In short: as §1
# YES1 = YES1 (UniProt P07947)
# In short: as §1
# YIPF4 = YIPF4 (UniProt Q9BSR8)
# In short: as §1
# YIPF5 isoform 3 = YIPF5 isoform 3 (UniProt Q969M3)
# In short: as §1
# YIPF6 = YIPF6 (UniProt Q96EC8)
# In short: as §1
# YLPM1 = YLPM1 (UniProt P49750)
# In short: as §1
# YOD1 = YOD1 (UniProt Q5VVQ6)
# In short: as §1
# YPEL5 = YPEL5 (UniProt P62699)
# In short: as §1
# YWHAB = YWHAB (UniProt P31946)
# In short: as §1
# YWHAQ = YWHAQ (UniProt P27348)
# In short: as §1
# YWHAZ [1] = target: YWHAZ (UniProt E7ESK7)
# In short: as §1
# YWHAZ [2] = target: YWHAZ (UniProt P63104)
# In short: as §1
# YY1 = YY1 (UniProt P25490)
# In short: as §1
# ZADH2 = ZADH2 (UniProt Q8N4Q0)
# In short: as §1
# ZBTB21 = ZBTB21 (UniProt Q9ULJ3)
# In short: as §1
# ZC3H18 = ZC3H18 (UniProt Q86VM9)
# In short: as §1
# ZBTB43 = ZBTB43 (UniProt O43298)
# In short: as §1
# ZBTB17 isoform 2 = ZBTB17 isoform 2 (UniProt Q13105)
# In short: as §1
# YBX1, sequence (P67809 whole entry, looked up): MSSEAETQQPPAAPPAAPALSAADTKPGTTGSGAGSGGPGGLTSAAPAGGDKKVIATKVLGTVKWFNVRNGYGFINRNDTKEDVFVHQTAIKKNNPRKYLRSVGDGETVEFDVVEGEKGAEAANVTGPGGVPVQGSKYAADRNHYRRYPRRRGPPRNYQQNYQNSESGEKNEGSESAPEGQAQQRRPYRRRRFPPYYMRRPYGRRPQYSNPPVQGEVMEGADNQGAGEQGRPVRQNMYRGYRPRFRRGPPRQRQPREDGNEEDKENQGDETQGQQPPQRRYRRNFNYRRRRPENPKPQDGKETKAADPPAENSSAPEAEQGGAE
# YWHAQ, sequence (P27348 whole entry, looked up): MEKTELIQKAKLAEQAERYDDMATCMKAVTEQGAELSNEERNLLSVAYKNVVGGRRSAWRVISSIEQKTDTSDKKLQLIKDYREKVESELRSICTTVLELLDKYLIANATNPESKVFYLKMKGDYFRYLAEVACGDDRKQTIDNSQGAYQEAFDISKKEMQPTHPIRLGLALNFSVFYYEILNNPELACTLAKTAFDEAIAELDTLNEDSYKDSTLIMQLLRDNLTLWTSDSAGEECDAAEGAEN
# YLPM1, sequence (P49750 whole entry, looked up): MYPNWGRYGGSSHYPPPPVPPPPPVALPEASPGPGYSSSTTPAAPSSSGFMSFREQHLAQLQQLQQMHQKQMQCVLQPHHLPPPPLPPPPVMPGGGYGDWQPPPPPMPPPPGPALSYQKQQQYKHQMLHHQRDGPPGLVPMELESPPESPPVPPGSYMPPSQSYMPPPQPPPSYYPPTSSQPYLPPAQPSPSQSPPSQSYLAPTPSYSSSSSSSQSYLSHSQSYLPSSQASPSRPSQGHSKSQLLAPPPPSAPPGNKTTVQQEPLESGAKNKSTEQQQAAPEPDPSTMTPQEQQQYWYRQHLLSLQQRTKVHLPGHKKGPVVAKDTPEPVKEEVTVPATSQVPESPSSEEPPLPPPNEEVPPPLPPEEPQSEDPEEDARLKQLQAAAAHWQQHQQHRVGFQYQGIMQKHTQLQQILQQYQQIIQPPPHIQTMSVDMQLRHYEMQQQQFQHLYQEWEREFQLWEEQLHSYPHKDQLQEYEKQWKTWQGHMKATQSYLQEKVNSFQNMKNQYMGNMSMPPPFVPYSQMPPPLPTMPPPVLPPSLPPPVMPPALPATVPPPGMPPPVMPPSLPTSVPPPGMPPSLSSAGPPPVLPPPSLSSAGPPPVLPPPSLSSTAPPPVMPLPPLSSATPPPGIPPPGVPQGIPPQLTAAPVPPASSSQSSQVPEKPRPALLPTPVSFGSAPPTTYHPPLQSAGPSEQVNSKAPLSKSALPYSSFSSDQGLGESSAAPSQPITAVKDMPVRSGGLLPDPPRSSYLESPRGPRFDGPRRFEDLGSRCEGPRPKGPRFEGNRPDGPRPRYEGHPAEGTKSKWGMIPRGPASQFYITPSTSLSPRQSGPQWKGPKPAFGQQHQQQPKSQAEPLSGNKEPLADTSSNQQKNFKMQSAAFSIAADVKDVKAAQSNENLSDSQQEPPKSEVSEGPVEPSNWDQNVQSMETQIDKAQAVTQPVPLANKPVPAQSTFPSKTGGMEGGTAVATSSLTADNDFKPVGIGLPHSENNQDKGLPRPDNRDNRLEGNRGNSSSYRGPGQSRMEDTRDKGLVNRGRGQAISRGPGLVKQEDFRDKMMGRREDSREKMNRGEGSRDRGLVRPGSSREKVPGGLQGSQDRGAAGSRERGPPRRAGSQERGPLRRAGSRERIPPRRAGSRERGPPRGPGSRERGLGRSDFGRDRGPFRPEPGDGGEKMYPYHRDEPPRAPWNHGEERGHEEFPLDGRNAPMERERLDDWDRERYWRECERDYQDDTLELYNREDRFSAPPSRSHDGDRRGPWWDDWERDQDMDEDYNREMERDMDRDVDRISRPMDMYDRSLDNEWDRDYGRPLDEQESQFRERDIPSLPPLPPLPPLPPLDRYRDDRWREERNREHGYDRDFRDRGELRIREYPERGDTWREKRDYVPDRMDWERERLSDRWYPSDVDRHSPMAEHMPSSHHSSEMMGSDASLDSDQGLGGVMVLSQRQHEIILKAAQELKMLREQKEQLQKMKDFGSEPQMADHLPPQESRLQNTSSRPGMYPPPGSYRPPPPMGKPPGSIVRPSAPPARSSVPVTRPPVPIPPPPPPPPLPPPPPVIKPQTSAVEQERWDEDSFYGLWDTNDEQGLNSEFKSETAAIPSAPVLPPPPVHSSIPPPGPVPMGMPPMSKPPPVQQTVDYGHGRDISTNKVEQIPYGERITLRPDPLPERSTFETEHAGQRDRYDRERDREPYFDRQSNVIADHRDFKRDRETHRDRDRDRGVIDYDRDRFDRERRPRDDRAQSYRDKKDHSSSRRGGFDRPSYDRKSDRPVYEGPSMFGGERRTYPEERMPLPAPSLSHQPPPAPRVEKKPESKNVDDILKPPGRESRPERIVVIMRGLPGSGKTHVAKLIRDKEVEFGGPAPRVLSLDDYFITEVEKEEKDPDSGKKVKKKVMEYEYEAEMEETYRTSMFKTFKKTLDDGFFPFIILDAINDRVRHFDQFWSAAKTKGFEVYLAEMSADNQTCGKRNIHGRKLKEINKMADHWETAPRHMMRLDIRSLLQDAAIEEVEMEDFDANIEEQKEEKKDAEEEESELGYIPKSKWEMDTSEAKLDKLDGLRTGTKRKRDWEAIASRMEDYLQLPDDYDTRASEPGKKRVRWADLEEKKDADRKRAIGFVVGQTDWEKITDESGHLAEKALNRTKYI
# YIPF6, sequence (Q96EC8 whole entry, looked up): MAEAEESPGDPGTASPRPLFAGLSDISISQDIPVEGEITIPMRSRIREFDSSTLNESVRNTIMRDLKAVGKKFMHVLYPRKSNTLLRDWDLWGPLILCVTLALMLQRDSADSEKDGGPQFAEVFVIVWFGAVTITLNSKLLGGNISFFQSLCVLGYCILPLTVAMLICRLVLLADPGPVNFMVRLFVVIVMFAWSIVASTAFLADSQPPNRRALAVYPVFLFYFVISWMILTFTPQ
# YES1, sequence (P07947 whole entry, looked up): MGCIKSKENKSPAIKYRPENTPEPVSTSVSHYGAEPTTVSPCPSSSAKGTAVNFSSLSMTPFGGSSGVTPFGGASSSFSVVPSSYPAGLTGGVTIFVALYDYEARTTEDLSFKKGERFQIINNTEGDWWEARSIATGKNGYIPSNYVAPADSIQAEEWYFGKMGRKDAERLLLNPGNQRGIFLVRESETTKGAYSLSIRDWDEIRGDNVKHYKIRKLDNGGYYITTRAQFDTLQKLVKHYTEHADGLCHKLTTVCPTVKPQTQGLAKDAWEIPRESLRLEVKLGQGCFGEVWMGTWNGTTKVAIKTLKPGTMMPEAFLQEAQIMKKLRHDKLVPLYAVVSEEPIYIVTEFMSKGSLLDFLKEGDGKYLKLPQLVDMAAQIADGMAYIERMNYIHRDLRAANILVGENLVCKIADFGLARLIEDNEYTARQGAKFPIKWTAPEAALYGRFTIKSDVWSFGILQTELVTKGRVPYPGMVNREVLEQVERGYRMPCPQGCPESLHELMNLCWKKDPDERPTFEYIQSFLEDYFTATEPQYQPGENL
# YWHAB, sequence (P31946 whole entry, looked up): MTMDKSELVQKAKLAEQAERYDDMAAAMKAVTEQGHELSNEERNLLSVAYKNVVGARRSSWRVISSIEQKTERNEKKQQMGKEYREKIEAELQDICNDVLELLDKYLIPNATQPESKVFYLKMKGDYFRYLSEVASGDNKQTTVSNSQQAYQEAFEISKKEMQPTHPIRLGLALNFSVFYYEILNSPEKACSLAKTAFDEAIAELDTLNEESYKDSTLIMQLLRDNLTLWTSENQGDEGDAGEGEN
# YPEL5, sequence (P62699 whole entry, looked up): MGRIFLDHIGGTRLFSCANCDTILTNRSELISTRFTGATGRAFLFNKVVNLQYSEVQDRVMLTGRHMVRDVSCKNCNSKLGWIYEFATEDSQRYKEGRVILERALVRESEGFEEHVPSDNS
# ZC3H18, sequence (Q86VM9 whole entry, looked up): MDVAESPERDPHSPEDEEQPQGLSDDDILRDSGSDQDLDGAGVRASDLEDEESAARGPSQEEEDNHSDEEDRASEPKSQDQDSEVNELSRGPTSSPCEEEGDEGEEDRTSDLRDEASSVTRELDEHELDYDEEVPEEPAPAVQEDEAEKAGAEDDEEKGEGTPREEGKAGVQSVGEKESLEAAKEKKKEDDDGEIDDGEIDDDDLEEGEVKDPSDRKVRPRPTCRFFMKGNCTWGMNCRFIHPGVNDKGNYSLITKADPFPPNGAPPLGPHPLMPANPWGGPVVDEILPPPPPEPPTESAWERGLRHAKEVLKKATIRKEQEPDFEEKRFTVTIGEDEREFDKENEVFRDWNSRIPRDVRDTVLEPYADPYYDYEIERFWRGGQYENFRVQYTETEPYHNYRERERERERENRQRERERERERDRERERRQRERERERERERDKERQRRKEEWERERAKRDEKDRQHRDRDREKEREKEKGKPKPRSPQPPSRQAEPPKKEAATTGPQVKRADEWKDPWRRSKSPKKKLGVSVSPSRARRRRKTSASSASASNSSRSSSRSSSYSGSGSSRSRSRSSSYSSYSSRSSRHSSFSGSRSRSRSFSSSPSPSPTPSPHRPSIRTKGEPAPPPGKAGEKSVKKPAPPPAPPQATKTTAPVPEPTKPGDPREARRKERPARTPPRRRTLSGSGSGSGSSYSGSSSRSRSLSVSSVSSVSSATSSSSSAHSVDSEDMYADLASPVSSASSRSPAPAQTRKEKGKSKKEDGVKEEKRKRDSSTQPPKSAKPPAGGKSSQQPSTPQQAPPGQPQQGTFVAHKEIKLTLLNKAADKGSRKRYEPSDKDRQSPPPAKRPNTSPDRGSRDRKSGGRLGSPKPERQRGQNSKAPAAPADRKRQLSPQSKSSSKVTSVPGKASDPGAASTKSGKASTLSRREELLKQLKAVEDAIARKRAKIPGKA
SMILES,log2 fold change (YAE1),log2 fold change (YBX1),log2 fold change (YES1),log2 fold change (YIPF4),log2 fold change (YIPF5 isoform 3),log2 fold change (YIPF6),log2 fold change (YLPM1),log2 fold change (YOD1),log2 fold change (YPEL5),log2 fold change (YWHAB),log2 fold change (YWHAQ),log2 fold change (YWHAZ [1]),log2 fold change (YWHAZ [2]),log2 fold change (YY1),log2 fold change (ZADH2),log2 fold change (ZBTB21),log2 fold change (ZC3H18),log2 fold change (ZBTB43),log2 fold change (ZBTB17 isoform 2)
Cc1ccc(Sc2cncc3sc(C(N)=O)cc23)cc1,-0.012,-0.124,0.03,-0.023,0.071,-0.018,-0.008,0.009,0.01,-0.033,0.079,-0.019,0.123,0.01,-0.015,0.008,-0.064,,
CC(C)(C)Cn1c(N)nc2ccc(-c3[nH]c(C(C)(C)C)nc3-c3ccc(F)cc3)nc21 [ralimetinib],0.023,0.082,-0.09,-0.099,-0.292,-0.045,0.043,-0.001,-0.111,-0.063,0.237,-0.031,0.145,0.002,0.169,0.121,0.03,0.012,
CC[C@@H]1C(=O)N(C)c2cnc(Nc3ccc(C(=O)NC4CCN(C)CC4)cc3OC)nc2N1C1CCCC1,-0.022,0.262,0.129,0.022,0.088,-0.001,-0.016,-0.099,0.024,-0.055,-0.141,0.1,-0.083,-0.149,0.153,,-0.008,-0.061,
CCN(CC)Cc1ccc2cc(COC(=O)Nc3ccc(C(=O)NO)cc3)ccc2c1 [givinostat],-0.017,-0.056,0.016,-0.048,-0.053,-0.028,0.061,0.024,-0.009,-0.026,-0.039,,-0.001,0.02,-0.066,-0.045,0.106,-0.006,-0.011
COC(=O)N[C@@H](C)CNc1nccc(-c2cn(C(C)C)nc2-c2cc(Cl)cc(NS(C)(=O)=O)c2F)n1 [encorafenib],0.007,0.041,0.242,-0.038,0.012,-0.042,0.052,0.02,-0.001,-0.003,-0.016,-0.156,-0.031,0.066,0.045,,-0.03,0.065,
Cc1ccc(C(=O)N(CCCN)[C@@H](c2nc3cc(Cl)ccc3c(=O)n2Cc2ccccc2)C(C)C)cc1 [ispinesib],0.063,-0.093,-0.097,-0.024,0.08,0.02,0.034,-0.042,-0.039,0.053,0.241,-0.11,0.149,-0.147,-0.107,-0.09,0.039,0.164,
Oc1cc(-c2nc(-c3ccccc3)[nH]c2-c2ccncc2)ccc1Cl,-0.015,-0.053,-0.112,-0.054,-0.05,-0.041,-0.024,-0.02,0.213,-0.02,0.284,-0.068,0.096,-0.053,0.121,-0.067,0.015,-0.064,
COc1cc2nc(-c3cc(F)ccc3O)nc(N[C@@H]3CNC[C@H]3C(C)(C)O)c2cc1OC,0.125,-0.054,-0.052,-0.094,0.13,0.043,0.1,0.018,0.096,-0.062,-0.148,0.028,-0.163,-0.268 (active),0.045,0.022,-0.066,,
Cc1cc(SCc2sc(-c3ccc(C(F)(F)F)cc3)nc2C)ccc1OCC(=O)O,0.021,-0.024,0.06,-0.04,0.015,-0.175,0,0.061,0.098,0.005,0.119,-0.02,0.012,0.002,-0.027,0.043,-0.034,0.041,
CO[C@H]1C[C@@H]2CC[C@@H](C)[C@@](O)(O2)C(=O)C(=O)N2CCCC[C@H]2C(=O)O[C@H]([C@H](C)C[C@@H]2CC[C@H](n3cnnn3)[C@H](OC)C2)CC(=O)[C@H](C)/C=C(\C)[C@@H](O)[C@@H](OC)C(=O)[C@H](C)C[C@H](C)/C=C/C=C/C=C/1C [zotarolimus],0,-0.048,0.053,0.015,0.006,-0.026,-0.001,0.05,0.05,0.015,0.196,-0.072,0.107,-0.01,0.07,0.004,0.041,-0.036,
C#Cc1cccc(Nc2ncnc3cc(OCCOC)c(OCCOC)cc23)c1 [erlotinib],0.055,-0.173,-0.145,0.004,0.011,-0.017,0.084,0.064,0.049,0.011,-0.07,,0.011,-0.019,0.005,0.235,-0.066,0.081,-0.048
CC(C)C[C@@H](C=O)NC(=O)[C@H](CC(C)C)NC(=O)[C@H](CC(C)C)NC(=O)OCc1ccccc1,0.007,0.083,0.068,-0.016,-0.012,0.02,0.028,0.045,0.05,-0.003,-0.184,0.019,-0.098,0.091,-0.045,-0.013,-0.042,0.05,
CCCS(=O)(=O)Nc1ccc(F)c(C(=O)c2c[nH]c3ncc(Cl)cc23)c1F,-0.037,-0.137,-0.217,-0.01,-0.096,0.004,0.047,0.033,-0.127,0.031,0.233,-0.05,0.228 (active),0.037,-0.012,0.091,-0.019,,
C[C@@H]1COCCN1c1cc(C2(S(C)(=O)=O)CC2)nc(-c2cccc3[nH]ccc23)n1,-0.039,-0.368,-0.035,0.095,0.019,0.076,0.015,0.055,-0.079,0.025,0.074,0.165,0.011,0.02,0.22,-0.101,-0.008,-0.088,
O=C(CCCCCCC(=O)Nc1ccccc1)NO [vorinostat],0.044,-0.056,0.069,-0.046,0.156,-0.035,0.024,0.033,0.028,-0.02,0.39,,-0.013,0.134,0.002,0.079,0.091,-0.005,
CNC(=O)c1ccc(Nc2ncc(C(F)(F)F)c(NCc3nccnc3N(C)S(C)(=O)=O)n2)cc1 [defactinib],0.026,0.301,-0.199,-0.016,-0.019,-0.041,-0.019,-0.103,-0.073,-0.022,0,,0,-0.299 (active),0.025,-0.033,-0.234,0.063,
